Screening data from PubChem.
IL1B secr inh – blocks inflammasome-driven IL-1 beta release | THP-1 LPS/ATP IL-1B secretion, AlphaLISA, 16 h; hits give low values | activity change, % at 57.5 µM | 360,000 compounds, 4.7% hits; in the data active = activity change below about -50%; inconclusive = mostly about -30% to -49%
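Secreted IL-1B measured by AlphaLISA bead assay after 16 h compound exposure of THP-1 cells; compounds (final up to 57.5 uM) added 1 h before LPS (250 ng/mL) and ATP (1.25 mM) stimulation; lower signal means less secretion.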
DT40 TDP1 CPT – growth inhibition of DT40 Tdp1-/-;hTDP1 cells with camptothecin (screen for TDP1 inhibitors); AID 686979; Potency, µM (titrated, usually from 46.2 µM), without a hit: at the highest dose activity change, negative = growth inhibition, hits mostly inhibitors; chicken DT40 Tdp1-/-;hTDP1 cells + 20 nM CPT, ATP luminescence, 48 h; 420,000 compounds, 12% hits; note: potency is the fitted concentration of half-maximal effect; nearly all actives have a fitted effect of over 55% in size
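Cell growth measured by CellTiter-Glo luminescence after a minimum 48 h, 37 C compound exposure with 20 nM CPT in Tdp1-knockout DT40 cells stably expressing hTDP1, seeded 400/well; qHTS titration format.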
TDP1 cell noCPT – qHTS for Inhibitors of human tyrosyl-DNA phosphodiesterase 1 (TDP1): qHTS in cells in absence of CPT | DT40 Tdp1-/- hTDP1 cells, no CPT, ATP luminescence, 48 h | Potency, µM (series often up to 46.2 µM), for the others: top-dose activity change, negative = growth inhibition, hits mostly inhibitors | 420,000 compounds, 15% hits; note: potency is the fitted concentration of half-maximal effect; nearly all actives have a fitted effect of over 55% in size
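No-CPT arm: Tdp1-/-;hTDP1 DT40 cells (400/well) plus compounds, incubated ≥48 hr at 37 °C. Readout CellTiter-Glo luminescence.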
Gal4-VP16 FLuc – inhibits Gal4-VP16 luciferase reporter, ROR gamma counter-screen. Drosophila S2 Gal4-VP16 UAS-luciferase, luminescence, 20 h. AID 2546. Potency, µM (titrated, usually from 53.6 µM), inactives show at the top dose activity, negative = inhibition, actives largely listed as inhibitors. 310,000 compounds, 3.5% hits;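 note: Gal4-VP16 expression switched on by copper sulfate through the metallothionein promoter; potency is the fitted concentration of half-maximal effect; nearly all actives have a fitted effect of over 50% in size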
RORgamma inh – inhibitors of mouse ROR gamma transcriptional activity | Drosophila S2 Gal4-RORgamma UAS-luciferase reporter, 20 h | Potency, µM (highest dose often 53.6 µM), for the others: top-dose activity change, negative = inhibition, usual class: inhibitors | 310,000 compounds, 5.4% hits | AID 2551; note: potency is the fitted concentration of half-maximal effect; nearly all actives have a fitted effect of over 60% in size
Target sequence (P51450 whole entry, looked up, the tested form may be a part): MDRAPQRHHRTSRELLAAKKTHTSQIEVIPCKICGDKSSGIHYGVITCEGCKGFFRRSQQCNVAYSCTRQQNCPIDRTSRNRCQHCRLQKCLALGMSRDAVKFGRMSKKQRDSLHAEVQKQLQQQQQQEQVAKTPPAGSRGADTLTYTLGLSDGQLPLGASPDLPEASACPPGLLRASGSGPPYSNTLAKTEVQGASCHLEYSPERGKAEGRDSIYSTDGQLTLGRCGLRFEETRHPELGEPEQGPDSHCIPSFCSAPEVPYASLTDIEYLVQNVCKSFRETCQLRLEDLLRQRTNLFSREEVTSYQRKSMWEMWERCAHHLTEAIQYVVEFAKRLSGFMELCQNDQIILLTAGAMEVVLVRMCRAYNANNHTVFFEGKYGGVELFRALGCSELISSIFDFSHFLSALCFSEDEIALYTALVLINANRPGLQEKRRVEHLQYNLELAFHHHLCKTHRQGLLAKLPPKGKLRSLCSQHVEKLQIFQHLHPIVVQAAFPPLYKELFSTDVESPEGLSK
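Drosophila Schneider cells stably carrying a metallothionein-driven Gal4 DBD–ROR gamma fusion and a UAS-Photinus luciferase reporter were exposed to compound for 1 hr, then induced with copper sulfate (700 uM final) for 20 hr at ambient temperature before luminescence reading.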
LDHA inh – LDHA (human) enzyme inhibition; P00338; purified LDHA, NADH/diaphorase-resazurin fluorescence; hits give low values; activity change, % (values are at about 110 or 230 µM); 480,000 compounds, 0.15% hits; in the data active = activity change below about -30%; inconclusive = mostly about -25% to -30%;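 note: plate controls were DMSO wells for no effect and wells without enzyme for full effect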
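Remaining NADH was detected by diaphorase (0.133 mg/mL) converting 37 µM resazurin to fluorescent resorufin, read at 0 and 20 minutes. The preceding 5-minute room-temperature reaction used 2 nM LDHA, 0.2 mM sodium pyruvate and 0.06 mM NADH at pH 7.4.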
An asterisk follows results filed as active; ? = inconclusive; nt = no result given; ! = not active in a repeat. A selection: hits, their analogues and other compounds. The true share with any hit is near 18%. Unless noted, calls come from the whole dose curve; as a rule, active = well fitted curve in the direction sought with a large enough effect; inconclusive = small, poorly fitted or top-dose-only effect, or another doubt; inactive = no such curve, though single readings can be large; an effect the other way counts as inactive or inconclusive. Unless noted, % is set by controls: 0 for no effect and ±100 for the full control effect.

SMILES	IL1B secr inh	DT40 TDP1 CPT	TDP1 cell noCPT	Gal4-VP16 FLuc	RORgamma inh	LDHA inh
O=C(COc1ccccc1)NC(=S)Nc1cccc2c(O)cccc12	65	?	26µM*	nt	nt	3
Cc1ccc(Cn2c(CN3CCC(C(=O)NCc4ccccc4C)CC3)cc3ccccc32)cc1	nt	21µM*	16µM*	nt	nt	-2
O=C(Nc1ccc(Cl)cc1)N1CCCN(Cc2ccc(F)cc2)C1	?	23µM*	21µM*	-4%	-24%	-6
COc1ccc(Cn2c(N)c(C#N)c3nc4ccccc4nc32)cc1OC	-5	-14%	-22%	-20%	-13%	11
CCOc1ccc(CCNC(=O)CS(=O)Cc2nc(-c3ccc(C)cc3)oc2C)cc1OCC (stereo not drawn)	7	16µM*!	?	-9%	18%	-1
CC(C)c1nc2cc(NC(=O)c3n[nH]c(=O)c4ccccc34)ccc2o1	nt	nt	nt	nt	nt	-6
COc1ccc(F)cc1-c1cc(NC(C)=O)c2ncc(-c3cc(OC)c(OC)c(OC)c3)n2c1	39	3.7µM*	2.9µM*	nt	nt	-8
O=C(Cc1ccc(OCCCc2ccccc2)cc1)NO	nt	11µM*	14µM*	nt	nt	-2
COc1cccc(N(C(=O)c2snc(C(N)=O)c2N)C(C(=O)NCC2CCCO2)c2ccc(F)cc2)c1 (stereo not drawn)	0	?	?	?	1%	-3
Cc1ccsc1C(=O)Nc1nnc(-c2ccco2)o1	9	?	-109%	?	0.28µM*	0
CCSc1nc2ncn(CC(=O)Nc3cc(F)ccc3F)c(=O)c2s1	nt	nt	nt	nt	nt	1
CCOc1ccc(NC(=O)CCCn2c(=O)c3cccn3c3ccccc32)cc1	nt	nt	nt	nt	nt	-31*
Clc1ccc2c(SCC3CO3)c3ccccc3nc2c1 (stereo not drawn)	?	0.46µM*	1.2µM*	nt	nt	-7
Cc1ccc(C(=O)CNc2ccc(C)cc2C)cc1	-18	23µM*	16µM*	-9%	0%	-9
COc1ccc(C(=O)n2cc(C(C)=O)c3ccccc32)cc1	-5	10µM*	15µM*	-10%	-20%	-2
CCOC(=O)c1cnc(N2CCN(c3ccccn3)CC2)c2ccccc12	nt	nt	nt	nt	nt	0
CC(C)N(C)CC#CC(O)(c1ccccc1)C1CCCC1 (stereo not drawn)	nt	nt	nt	nt	nt	0
CC1Oc2ccccc2C=C1/C=C1\Oc2cc(OCC(=O)OC(C)(C)C)ccc2C1=O (stereo not drawn)	nt	nt	nt	nt	nt	6
Cc1ccc(NC(=O)c2ccc(Oc3nccnc3N3CCCCC3)cc2)cc1C	nt	nt	nt	nt	nt	0
C#CCNC(=O)C1=C[C@H](c2ccc(Br)cc2)[C@@H](CCCO)[C@H](OCC)O1	13	?	13µM*	-6%	34%	-1
CC(OC(=O)c1cccs1)C(=O)NCCc1ccccc1 (stereo not drawn)	17	10%	-1%	25%	-3%	-11
O=C(OCC(=O)N1CCCC1=O)c1csc(NCc2ccccc2)n1	nt	nt	nt	nt	nt	8
COc1ccc(-c2ccc(CN3C(C(C)C)C(=O)N(Cc4cn(CCC5OCCO5)nn4)CCS3(=O)=O)cc2)cc1OC (stereo not drawn)	-3	-36%	-9%	nt	nt	7
Cc1ccccc1OCC(O)Cn1c(Br)nc2c1c(=O)n(C)c(=O)n2C (stereo not drawn)	49	?	?	-19%	39%	-7
CC(=O)Nc1cccc(-c2ccnc3c2CC(C(=O)Nc2cccnc2)O3)c1 (stereo not drawn)	12	-32%	?	nt	nt	2
SMILES	IL1B secr inh	DT40 TDP1 CPT	TDP1 cell noCPT	Gal4-VP16 FLuc	RORgamma inh	LDHA inh
COc1cc(C(=O)NCCCc2nc3ccccc3n2CC(C)C)cc(OC)c1OC	nt	21µM*	?	nt	nt	-19
CCN1CCN(CCCNC(=O)c2ccc(/C=C3/Sc4ccccc4N(Cc4ccccc4F)C3=O)cc2)CC1	?	16µM*	15µM*	?	?	-2
CC(=O)OCOC(=O)CN(CC(=O)OCOC(C)=O)c1ccccc1OCCOc1ccccc1N(CC(=O)OCOC(C)=O)CC(=O)OCOC(C)=O	nt	1.4µM*	1.6µM*	nt	nt	nt
CCC1(C)Cc2ccccc2-c2nc(NCCO)n(-c3ccccc3)c(=O)c21 (stereo not drawn)	-8	4.1µM*	4.6µM*	-15%	-27%	1
O=C(Cc1n[nH]c(=O)c2ccccc12)Nc1cccc(S(=O)(=O)Nc2cccc(Cl)c2)c1	nt	nt	nt	nt	nt	8
Cc1cc(C)c(CO)c(C)c1C=O	nt	nt	nt	nt	nt	7
CCOC(=O)c1c(C)[nH]c(C)c1C(=O)COC(=O)/C=C/c1ccc(OC(F)F)cc1	-54*	?	?	-13%	7%	2
